# In the supplement of paper PMC8728848:
# Many of the other results were omitted from the sample, so the strongest signals are more common in it than they were.
# What was measured:
# Assay in all cases: glycan array binding signal (z-score within array); higher = stronger binding
# Details in all cases: glycan notation: IUPAC condensed, linker removed
# [1] = target: Fuc(a1-2)Gal(b1-3)GalNAc(b1-3)Gal
# Summary of the method: (§1)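 Arrays were curated from the Consortium for Functional Glycomics database, 3228 in total, and kept only where the protein sequence was available. Binding is expressed as a within-array Z-score. This score was averaged across arrays of the same protein sequence at different concentrations or buffers and across linkers, and negative values can be read as non-binding.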
# [2] = target: Fuc(a1-2)Gal(b1-3)GalNAc(b1-3)Gal(a1-4)Gal(b1-4)Glc
# Summary of the method: as §1
# Fuc(a1-2)Gal(b1-3)GlcNAc = target: Fuc(a1-2)Gal(b1-3)GlcNAc
# Summary of the method: as §1
# [3] = target: Fuc(a1-2)[Gal(a1-3)]Gal(b1-3)GalNAc(b1-3)Gal(a1-4)Gal(b1-4)Glc
# Summary of the method: as §1
# [4] = target: Fuc(a1-2)[Gal(a1-3)]Gal(b1-3)GlcNAc
# Summary of the method: as §1
# [5] = target: Fuc(a1-2)[GalNAc(a1-3)]Gal(b1-4)GlcNAc(b1-3)Gal(b1-4)GlcNAc(b1-3)Gal(b1-4)GlcNAc
# Summary of the method: as §1
# [6] = target: Fuc(a1-2)[GalNAc(a1-3)]Gal(b1-4)[Fuc(a1-3)]GlcNAc
# Summary of the method: as §1
# [7] = target: Fuc(a1-2)[GalNAc(b1-3)]Gal
# Summary of the method: as §1
# Fuc(a1-3)GlcNAc = target: Fuc(a1-3)GlcNAc
# Summary of the method: as §1
# [8] = target: Fuc(a1-3)[Gal(b1-4)]GlcNAc(b1-2)Man
# Summary of the method: as §1
# Gal(a1-3)Gal(b1-3)GlcNAc = target: Gal(a1-3)Gal(b1-3)GlcNAc
# Summary of the method: as §1
# [9] = target: Gal(a1-3)Gal(b1-3)GlcNAc(b1-2)Man(a1-3)[Gal(a1-3)Gal(b1-3)GlcNAc(b1-2)Man(a1-6)]Man(b1-4)GlcNAc(b1-4)GlcNAc
# Summary of the method: as §1
# [10] = target: Gal(a1-3)Gal(b1-4)GlcNAc(b1-3)GalNAc
# Summary of the method: as §1
# [11] = target: Gal(a1-4)Gal(b1-4)GlcNAc(b1-2)Man(a1-3)[Gal(a1-4)Gal(b1-4)GlcNAc(b1-2)Man(a1-6)]Man(b1-4)GlcNAc(b1-4)GlcNAc
# Summary of the method: as §1
# Gal(b1-2)Gal = target: Gal(b1-2)Gal
# Summary of the method: as §1
# Gal(b1-3)Gal(b1-4)GlcNAc = target: Gal(b1-3)Gal(b1-4)GlcNAc
# Summary of the method: as §1
# [12] = target: Gal(b1-3)GalNAc(a1-3)[Fuc(a1-2)]Gal(b1-4)GlcNAc
# Summary of the method: as §1
# [13] = target: Gal(b1-3)GlcNAc(b1-2)Man(a1-3)[Gal(b1-3)GlcNAc(b1-2)Man(a1-6)]Man(b1-4)GlcNAc(b1-4)[Fuc(a1-6)]GlcNAc
# Summary of the method: as §1
# [14] = target: Gal(b1-3)GlcNAc(b1-2)[Gal(b1-3)GlcNAc(b1-6)]Man(a1-6)[Gal(b1-3)GlcNAc(b1-2)Man(a1-3)]Man(b1-4)GlcNAc(b1-4)GlcNAc
# Summary of the method: as §1
# Gal(b1-4)Gal = target: Gal(b1-4)Gal
# Summary of the method: as §1
# Gal(b1-4)GlcNAc = target: Gal(b1-4)GlcNAc
# Summary of the method: as §1
# [15] = target: Gal(b1-4)GlcNAc(b1-2)[Gal(b1-4)GlcNAc(b1-4)]Man(a1-3)[Gal(b1-4)GlcNAc(b1-2)[Gal(b1-4)GlcNAc(b1-6)]Man(a1-6)]Man(b1-4)GlcNAc(b1-4)GlcNAc
# Summary of the method: as §1
# [16] = target: Gal(b1-4)GlcNAc(b1-3)Gal(b1-4)GlcNAc(b1-3)Gal(b1-4)GlcNAc(b1-3)Gal(b1-4)GlcNAc(b1-2)[Gal(b1-4)GlcNAc(b1-3)Gal(b1-4)GlcNAc(b1-3)Gal(b1-4)GlcNAc(b1-3)Gal(b1-4)GlcNAc(b1-6)]Man(a1-6)[Gal(b1-4)GlcNAc(b1-3)Gal(b1-4)GlcNAc(b1-3)Gal(b1-4)GlcNAc(b1-3)Gal(b1-4)GlcNAc(b1-2)Man(a1-3)]Man(b1-4)GlcNAc(b1-4)[Fuc(a1-6)]GlcNAc
# Summary of the method: as §1
# [17] = target: Gal(b1-4)GlcNAc(b1-3)Gal(b1-4)GlcNAc(b1-3)Gal(b1-4)GlcNAc(b1-3)Gal(b1-4)GlcNAc(b1-3)Gal(b1-4)GlcNAc(b1-2)Man(a1-3)[Gal(b1-4)GlcNAc(b1-3)Gal(b1-4)GlcNAc(b1-3)Gal(b1-4)GlcNAc(b1-3)Gal(b1-4)GlcNAc(b1-3)Gal(b1-4)GlcNAc(b1-2)Man(a1-6)]Man(b1-4)GlcNAc(b1-4)GlcNAc
# Summary of the method: as §1
# [18] = target: Gal(b1-4)GlcNAc(b1-3)Gal(b1-4)[Fuc(a1-3)]GlcNAc(b1-3)Gal(b1-4)[Fuc(a1-3)]GlcNAc
# Summary of the method: as §1
# Gal3S(b1-3)GlcNAc = target: Gal3S(b1-3)GlcNAc
# Summary of the method: as §1
# Gal3S(b1-4)Glc6S = target: Gal3S(b1-4)Glc6S
# Summary of the method: as §1
# [19] = target: Gal3S(b1-4)[Fuc(a1-3)]Glc6S
# Summary of the method: as §1
# [20] = target: Gal3S(b1-4)[Fuc(a1-3)]GlcNAc6S
# Summary of the method: as §1
# Gal4S6S(b1-4)GlcNAc = target: Gal4S6S(b1-4)GlcNAc
# Summary of the method: as §1
# Gal6S(b1-4)GlcNAc = target: Gal6S(b1-4)GlcNAc
# Summary of the method: as §1
# [21] = target: GalNAc(b1-3)Gal(a1-4)Gal(b1-4)GlcNAc
# Summary of the method: as §1
# [22] = target: GalNAc(b1-3)Gal(a1-6)Gal(b1-4)Glc
# Summary of the method: as §1
# GalNAc(b1-4)GlcNAc = target: GalNAc(b1-4)GlcNAc
# Summary of the method: as §1
# [23] = target: GlcNAc(a1-4)Gal(b1-4)GlcNAc
# Summary of the method: as §1
# [24] = target: GlcNAc(a1-4)Gal(b1-4)GlcNAc(b1-3)Gal(b1-4)[Fuc(a1-3)]GlcNAc(b1-3)Gal(b1-4)[Fuc(a1-3)]GlcNAc
# Summary of the method: as §1
# [25] = target: GlcNAc(b1-3)Gal(b1-4)GlcNAc(b1-2)Man(a1-3)[GlcNAc(b1-3)Gal(b1-4)GlcNAc(b1-2)Man(a1-6)]Man(b1-4)GlcNAc(b1-4)[Fuc(a1-6)]GlcNAc
# Summary of the method: as §1
# Kdn(a2-3)Gal(b1-4)Glc = target: Kdn(a2-3)Gal(b1-4)Glc
# Summary of the method: as §1
# [26] = target: Neu5Ac(a2-3)Gal(b1-3)GlcNAc(b1-3)Gal(b1-4)GlcNAc
# Summary of the method: as §1
# [27] = target: Neu5Ac(a2-3)Gal(b1-3)GlcNAc(b1-6)GalNAc
# Summary of the method: as §1
# [28] = target: Neu5Ac(a2-3)Gal(b1-4)GlcNAc(b1-2)Man(a1-3)[Neu5Ac(a2-6)Gal(b1-4)GlcNAc(b1-2)Man(a1-6)]Man(b1-4)GlcNAc(b1-4)GlcNAc
# Summary of the method: as §1
# [29] = target: Neu5Ac(a2-3)Gal(b1-4)GlcNAc(b1-2)[Neu5Ac(a2-3)Gal(b1-4)GlcNAc(b1-6)]Man(a1-6)[Neu5Ac(a2-3)Gal(b1-4)GlcNAc(b1-2)Man(a1-3)][GlcNAc(b1-4)]Man(b1-4)GlcNAc(b1-4)GlcNAc
# Summary of the method: as §1
# [30] = target: Neu5Ac(a2-3)Gal(b1-4)GlcNAc(b1-3)Gal
# Summary of the method: as §1
# [31] = target: Neu5Ac(a2-3)Gal(b1-4)GlcNAc(b1-3)Gal(b1-4)GlcNAc(b1-3)Gal(b1-4)GlcNAc(b1-2)Man(a1-3)[Neu5Ac(a2-3)Gal(b1-4)GlcNAc(b1-3)Gal(b1-4)GlcNAc(b1-3)Gal(b1-4)GlcNAc(b1-2)Man(a1-6)]GalNAc
# Summary of the method: as §1
# [32] = target: Neu5Ac(a2-3)Gal(b1-4)GlcNAc(b1-3)[Neu5Ac(a2-3)Gal(b1-4)GlcNAc(b1-6)]GalNAc
# Summary of the method: as §1
# [33] = target: Neu5Ac(a2-3)Gal(b1-4)GlcNAc(b1-6)[Gal(b1-3)]GalNAc
# Summary of the method: as §1
# [34] = target: Neu5Ac(a2-6)Gal(b1-3)GlcNAc(b1-3)[Gal(b1-4)GlcNAc(b1-6)]Gal(b1-4)Glc
# Summary of the method: as §1
# [35] = target: Neu5Ac(a2-6)Gal(b1-4)GlcNAc(b1-2)Man(a1-3)[Gal(b1-4)GlcNAc(b1-2)Man(a1-6)]Man(b1-4)GlcNAc(b1-4)GlcNAc
# Summary of the method: as §1
# [36] = target: Neu5Ac(a2-6)Gal(b1-4)GlcNAc(b1-6)[Gal(b1-3)GlcNAc(b1-3)]Gal(b1-4)Glc
# Summary of the method: as §1
# [37] = target: Neu5Ac(a2-6)GlcNAc(b1-4)GlcNAc(b1-4)GlcNAc
# Summary of the method: as §1
binder,measurement,setting,value
FimA-N1 (Actinomyces oris) (protein) MHHHHHHSSGVDLGTENLYFQSNATETPNYGNIKTDATGSLVIHKHLTGGGKDIGTPTGTAQNADDKGPAVEGVVFTAYPITDINLKDPAGWDTISNLSRTGVPDSACANPAAPTLGAHQFGTPKVSPATTKEGLATITEMPVQAYLVCETTTPGDIVQKAKPFVVTIPHPNTAAGADGQWIYDVNVYPKNEAIDVDKTIQAQK,glycan array binding signal (z-score),[1],2.83
same,glycan array binding signal (z-score),[2],-0.245
same,glycan array binding signal (z-score),Fuc(a1-2)Gal(b1-3)GlcNAc,-0.136
same,glycan array binding signal (z-score),[3],0.011
same,glycan array binding signal (z-score),[4],1.81
same,glycan array binding signal (z-score),[5],-0.23
same,glycan array binding signal (z-score),[6],0.129
same,glycan array binding signal (z-score),[7],1.69
same,glycan array binding signal (z-score),Fuc(a1-3)GlcNAc,-0.336
same,glycan array binding signal (z-score),[8],0.002
same,glycan array binding signal (z-score),Gal(a1-3)Gal(b1-3)GlcNAc,1.89
same,glycan array binding signal (z-score),[9],-0.21
same,glycan array binding signal (z-score),[10],-0.363
same,glycan array binding signal (z-score),[11],0.207
same,glycan array binding signal (z-score),Gal(b1-2)Gal,1.45
same,glycan array binding signal (z-score),Gal(b1-3)Gal(b1-4)GlcNAc,-0.145
same,glycan array binding signal (z-score),[12],-0.448
same,glycan array binding signal (z-score),[13],-0.504
same,glycan array binding signal (z-score),[14],3.13
same,glycan array binding signal (z-score),Gal(b1-4)Gal,-0.308
same,glycan array binding signal (z-score),Gal(b1-4)GlcNAc,-0.171
same,glycan array binding signal (z-score),[15],-0.483
same,glycan array binding signal (z-score),[16],1.54
same,glycan array binding signal (z-score),[17],3.32
same,glycan array binding signal (z-score),[18],-0.434
same,glycan array binding signal (z-score),Gal3S(b1-3)GlcNAc,-0.055
same,glycan array binding signal (z-score),Gal3S(b1-4)Glc6S,3.06
same,glycan array binding signal (z-score),[19],1.9
same,glycan array binding signal (z-score),[20],7.57
same,glycan array binding signal (z-score),Gal4S6S(b1-4)GlcNAc,0.072
same,glycan array binding signal (z-score),Gal6S(b1-4)GlcNAc,0.396
same,glycan array binding signal (z-score),[21],0.521
same,glycan array binding signal (z-score),[22],-0.352
same,glycan array binding signal (z-score),GalNAc(b1-4)GlcNAc,-0.187
same,glycan array binding signal (z-score),[23],-0.509
same,glycan array binding signal (z-score),[24],0.476
same,glycan array binding signal (z-score),[25],-0.002
same,glycan array binding signal (z-score),Kdn(a2-3)Gal(b1-4)Glc,0.117
same,glycan array binding signal (z-score),[26],-0.463
same,glycan array binding signal (z-score),[27],0.079
same,glycan array binding signal (z-score),[28],-0.244
same,glycan array binding signal (z-score),[29],-0.572
same,glycan array binding signal (z-score),[30],-0.466
same,glycan array binding signal (z-score),[31],2.52
same,glycan array binding signal (z-score),[32],-0.03
same,glycan array binding signal (z-score),[33],-0.173
same,glycan array binding signal (z-score),[34],-0.454
same,glycan array binding signal (z-score),[35],6.46
same,glycan array binding signal (z-score),[36],-0.313
same,glycan array binding signal (z-score),[37],0.006
